Results on 28 compounds are retold here after PubChem BioAssay (NCATS).

Several values for one entry are separate records, joined by “and”; a condition that tells them apart may be missing. Equal values may be shown once. Records with an inconclusive call do not appear. Some compounds were tested as several samples or in several runs, with calls that do not always agree. Unmarked numbers belong to inactive results. Activity calls are given as the source filed them. The call rests on the fitted dose curve; in most records, active means well fitted inhibition curve with a large enough effect; inconclusive means small, poorly fitted or top-dose-only effect; inactive means flat fitted curve, though single readings scatter.
On the % scale 0 is the no-effect control and ±100 the full control effect; potency means the concentration at half of the fitted maximal effect.

The test system of the first test is HaCat. The test can be described thus: Cytotoxic Profiling of Annotated Libraries Using Quantitative High-Throughput Screening (AID 1296008). Further: nearly all actives have a fitted effect of over 60% in size. The settings on record: Five cell lines viability, CellTiter-Glo ATP luminescence, 48-72 h; max response: hits give low values. Put shortly: (§1)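 Cells exposed to compounds for 48 or 72 hr at 37 degrees Celsius. Viability read as ATP-coupled luminescence with CellTiter-Glo after 10 min at room temperature.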
For orientation: Cellular ATP, detected with luciferase, serves as a proxy for viable cell number.
Regarding `CCn1c(-c2nonc2N)nc2c(C#CC(C)(C)O)ncc(OC[C@H]3CCCNC3)c21`, the compound was classed as inactive. Consider `COCCNCCCn1c(C(=O)CF)c(-c2ccc(C)cc2)c2c(N)ncnc21`, for which the max response is -0.681%. Same read-out and setting: to `OCCC#Cc1nc(-c2ccc(F)cc2)c(-c2ccncc2)n1CCCc1ccccc1` belongs 4.71%; to `NC(=O)C1CCCc2c1[nH]c1ccc(Cl)cc21` (stereo unspecified), -10.7%. As for `OC[C@H](Cc1ccccc1)Nc1nc(Oc2ccc3c(c2)CCC3)nc2c1ncn2Cc1ccc(-c2ccccc2)cc1`, the call was inactive. For the compound `CCCS(=O)(=O)Nc1ccc(F)c(C(=O)c2c[nH]c3ncc(-c4ccc(Cl)cc4)cc23)c1F`, the max response was -13.3%. As for `Cc1cccc(-c2nn(C(=S)Nc3ccccc3)cc2-c2ccnc3ccccc23)n1`, the max response is -21.4%. `Cc1ccc(N(CC2=NCCN2)c2cccc(O)c2)cc1`: the max response was 1.48% and the result was inactive. For `O=c1ncn2nc(Sc3ccc(F)cc3F)ccc2c1-c1c(Cl)cccc1Cl`, the max response was -4.37%. For `N#Cc1ccc(C(c2ccc(C#N)cc2)n2cncn2)cc1`, the max response was 2.76%. Regarding `Nc1nccc(-c2ccc3noc(-c4ccc(Cl)cc4)c3c2)n1`, the max response was -32.6%.

With `Cc1cc(-c2ccc(CC(=O)Nc3ccc(-c4cccnc4)cc3)cc2)ccn1`, the call was inactive. For `COc1ccc2nc(S(=O)Cc3ncc(C)c(OC)c3C)[nH]c2c1` (stereo unspecified), the result was inactive. Regarding `Cc1cc(Nc2nc(N[C@@H](C)c3ncc(F)cn3)ncc2Cl)n[nH]1`, the Potency was 6.51 µM (active). On to `CNC(=O)c1ccc(N2C(=S)N(c3ccc(C#N)c(C(F)(F)F)c3)C(=O)C2(C)C)cc1F`, for which the result was inactive.

As to `NC(=O)c1ccc(-c2nc(-c3ccc4c(c3)OCCO4)c(-c3ccccn3)[nH]2)cc1`, the max response is -0.259%.

For `CC(C)(C)OC(=O)CN(Cc1ccc(Cl)cc1)Cc1ccc([N+](=O)[O-])s1`, the result was inactive. As to `Cc1ccc(NC(=O)c2cccc(C(C)(C)C#N)c2)cc1Nc1ccc2ncn(C)c(=O)c2c1`, the Potency is 13.2 µM (active).

On to `Fc1ccc(Cl)cc1-c1nc(Nc2ccncc2)c2nccnc2n1`, for which the call was inactive. `CS(=O)(=O)c1cccc(CNc2nc(Nc3ccc4c(c3)CCC(=O)N4)ncc2C(F)(F)F)c1`: the Potency was 14.6 µM (active). Take `CCOc1cc(N2CCC(O)CC2)ccc1Nc1ncc2c(n1)N(C)c1ccccc1C(=O)N2C`: the max response was 2.41%. Consider `CCc1cncnc1N1CCN(Cc2nc3ccc(C(F)(F)F)cc3[nH]2)CC1`, for which the max response is -29.7%.

Another test relates to KB-3-1. The test is described as above. The settings on record: Five cell lines viability, CellTiter-Glo ATP luminescence, 48-72 h; max response: hits give low values. Put shortly: as §1
In the case of `CCn1c(-c2nonc2N)nc2c(C#CC(C)(C)O)ncc(OC[C@H]3CCCNC3)c21`, the Potency is 9.35 µM (active). `CCOC(=O)N1CCC(=C2c3ccc(Cl)cc3CCc3cccnc32)CC1`: the compound was called inactive. `COCCNCCCn1c(C(=O)CF)c(-c2ccc(C)cc2)c2c(N)ncnc21`: the max response is -1.17%.

Turning to `OCCC#Cc1nc(-c2ccc(F)cc2)c(-c2ccncc2)n1CCCc1ccccc1`, the max response is 6.14%. As to `NC(=O)C1CCCc2c1[nH]c1ccc(Cl)cc21` (stereo unspecified), the max response is 2.38%. As for `OC[C@H](Cc1ccccc1)Nc1nc(Oc2ccc3c(c2)CCC3)nc2c1ncn2Cc1ccc(-c2ccccc2)cc1`, the max response was -22.3%.

For `CCCS(=O)(=O)Nc1ccc(F)c(C(=O)c2c[nH]c3ncc(-c4ccc(Cl)cc4)cc23)c1F`, the max response was 4.09%. Still for that read-out and setting: to `Cc1cccc(-c2nn(C(=S)Nc3ccccc3)cc2-c2ccnc3ccccc23)n1` belongs -23.5%; to `Cc1ccc(N(CC2=NCCN2)c2cccc(O)c2)cc1`, 5.53% and -7.75%; to `O=c1ncn2nc(Sc3ccc(F)cc3F)ccc2c1-c1c(Cl)cccc1Cl`, -0.339%. As for `N#Cc1ccc(C(c2ccc(C#N)cc2)n2cncn2)cc1`, the max response is -0.837% and -6.35%. On to `Nc1nccc(-c2ccc3noc(-c4ccc(Cl)cc4)c3c2)n1`, for which the max response was 5.59%. For `Cc1cccc(-c2[nH]c(C(C)(C)C)nc2-c2ccc3nccnc3c2)n1`, the Potency is 14.8 µM (active). On to `Cn1cnc2c(F)c(Nc3ccc(Br)cc3Cl)c(C(=O)NOCCO)cc21`, for which the Potency was 9.35 µM (active); the max response was -17.4% and -1.76%.

Turning to `COc1ccc2nc(S(=O)Cc3ncc(C)c(OC)c3C)[nH]c2c1` (stereo unspecified), the max response was -5.29%. As for `CNC(=O)c1ccc(N2C(=S)N(c3ccc(C#N)c(C(F)(F)F)c3)C(=O)C2(C)C)cc1F`, the max response is 8.38%. For the compound `Cc1cc2c(C(C)C)c(O)c(O)c(C=O)c2c(O)c1-c1c(C)cc2c(C(C)C)c(O)c(O)c(C=O)c2c1O`, the Potency is 9.35 µM (active).

Take `CC(C)(C)OC(=O)CN(Cc1ccc(Cl)cc1)Cc1ccc([N+](=O)[O-])s1`: the max response is 0.3%. Take `Fc1ccc(Cl)cc1-c1nc(Nc2ccncc2)c2nccnc2n1`: the max response is 2.67%. As for `c1ccc(-c2nn3c(c2-c2ccnc4cc(OCCN5CCOCC5)ccc24)CCC3)nc1`, the max response is 6.43%. Regarding `CS(=O)(=O)c1cccc(CNc2nc(Nc3ccc4c(c3)CCC(=O)N4)ncc2C(F)(F)F)c1`, the Potency was 18.7 µM (active). Turning to `CC(=O)NC(C)c1ccc(Oc2ccc(OC(C)C)cc2)cc1` (stereo unspecified), the max response is 7.61%.
